Measurements reported in PubChem BioAssay (NCATS).
Several values for one entry are separate records, joined by “and”; a condition that tells them apart may be missing. Identical values can stand only once. Inconclusive results are not listed. Some compounds were tested as several samples or in several runs, with calls that do not always agree. Activity calls are given as the source filed them. Calls come from the whole dose curve; as a rule, active = well fitted curve in the direction sought with a large enough effect; inconclusive = small, poorly fitted or top-dose-only effect, or another doubt; inactive = no such curve, though single readings can be large; an effect the other way counts as inactive or inconclusive.

Assays:
TAB165 = assay: qHTS profiling for inhibitors of Plasmodium falciparum proliferation (AID 504749); note: nearly all actives have a fitted effect of over 60% in size; note: potency is the fitted concentration of half-maximal effect; conditions: P. falciparum in erythrocytes, SYBR Green DNA, 72 h; series mostly up to 28.7 µM
Summary of the method: (§1)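 Each compound contacts P. falciparum-infected red blood cells for 72 h at 37 C; lysis buffer (Tris, EDTA, saponin, Triton X, SYBR Green I) is added and fluorescence measured next morning; values normalized to controls.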

W2 = assay: as above; conditions: P. falciparum in erythrocytes, SYBR Green DNA, 72 h; series mostly up to 28.7 µM
Summary of the method: as §1

CRL-7250 = normal cell line; assay: Cytotoxic Profiling of Annotated Libraries Using Quantitative High-Throughput Screening (AID 1296008); conditions: Five cell lines viability, CellTiter-Glo ATP luminescence, 48-72 h; max response: stronger effect = lower value; note: nearly all actives have a fitted effect of over 60% in size; note: potency is the fitted concentration of half-maximal effect; for max response: % is set by controls: 0 for no effect and ±100 for the full control effect
Summary of the method: (§2)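 Cells exposed to compounds for 48 or 72 hr at 37 degrees Celsius. Viability read as ATP-coupled luminescence with CellTiter-Glo after 10 min at room temperature.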

HEK293 = assay: as above; conditions: Five cell lines viability, CellTiter-Glo ATP luminescence, 48-72 h; max response: stronger effect = lower value
Summary of the method: as §2

HaCat [1] = assay: as above; conditions: Five cell lines viability, CellTiter-Glo ATP luminescence, 48-72 h; max response: stronger effect = lower value
Summary of the method: as §2

KB-3-1 = assay: as above; conditions: Five cell lines viability, CellTiter-Glo ATP luminescence, 48-72 h; max response: stronger effect = lower value
Summary of the method: as §2

NIH3T3 [2] = assay: as above; conditions: Five cell lines viability, CellTiter-Glo ATP luminescence, 48-72 h; max response: stronger effect = lower value
Summary of the method: as §2

HACAT [3] = assay: qHTS assay to identify novel small-molecules to repurpose for Merkel cell carcinoma treatment (AID 1296009); conditions: MCC and control cell lines, CellTiter-Glo viability, 72 h; at 44.8 µM (top of the series) unless noted; note: nearly all actives have a fitted effect of over 60% in size; note: potency is the fitted concentration of half-maximal effect
Summary of the method: (§3)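 Dose-response viability screen; 72 hr exposure at 37 degree celsius; CellTiter-Glo added, 10 min room temperature, luminescence read; RLUs scaled between no-cell and DMSO wells.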

HEK293T = assay: as above; conditions: MCC and control cell lines, CellTiter-Glo viability, 72 h; at 44.8 µM (top of the series) unless noted
Summary of the method: as §3

MCC-13 = assay: as above; conditions: MCC and control cell lines, CellTiter-Glo viability, 72 h; series mostly up to 46 µM
Summary of the method: as §3

MKL-1 = assay: as above; conditions: MCC and control cell lines, CellTiter-Glo viability, 72 h; series mostly up to 46 µM
Summary of the method: as §3

MKL-2 = assay: as above; conditions: MCC and control cell lines, CellTiter-Glo viability, 72 h; series mostly up to 46 µM
Summary of the method: as §3

UISO = assay: as above; conditions: MCC and control cell lines, CellTiter-Glo viability, 72 h; series mostly up to 46 µM
Summary of the method: as §3

WaGa = assay: as above; conditions: MCC and control cell lines, CellTiter-Glo viability, 72 h; series mostly up to 46 µM
Summary of the method: as §3

C33A = assay: Primary qHTS to identify gynecologic anti-cancer compounds using libraries of approved drugs and bioactive compounds (AID 1345084); conditions: Gynecologic cancer cell panel viability, ATPlite luminescence, 48 h; series mostly up to 57.5 µM; note: % is set by controls: 0 for no effect and ±100 for the full control effect; nearly all actives have a fitted effect of over 55% in size
Summary of the method: (§4)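 Five-point cytotoxicity, 48 h drug exposure at 37 C, 5% CO2, on cells seeded 16 h beforehand. ATP content read by ATPlite luminescence.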

CAOV3 = assay: as above; conditions: Gynecologic cancer cell panel viability, ATPlite luminescence, 48 h; series mostly up to 57.5 µM
Summary of the method: as §4

CASKI = assay: as above; conditions: Gynecologic cancer cell panel viability, ATPlite luminescence, 48 h; series mostly up to 57.5 µM
Summary of the method: as §4

Es-2 = assay: as above; conditions: Gynecologic cancer cell panel viability, ATPlite luminescence, 48 h; series mostly up to 57.5 µM
Summary of the method: as §4

MCC-26 = assay: qHTS assay to identify novel small-molecules to repurpose for Merkel cell carcinoma treatment (AID 1296009); conditions: MCC and control cell lines, CellTiter-Glo viability, 72 h; series mostly up to 46 µM; note: nearly all actives have a fitted effect of over 60% in size; note: potency is the fitted concentration of half-maximal effect
Summary of the method: as §3

NIH3T3 [4] = assay: as above; conditions: MCC and control cell lines, CellTiter-Glo viability, 72 h; at 44.8 µM (top of the series) unless noted
Summary of the method: as §3

CCN(C)C(=O)Oc1cccc([C@H](C)N(C)C)c1
inactive: Potency (TAB165) | Potency (W2) | max response (CRL-7250) -5.92% and -3.92% | max response (HEK293) -9.47% | outcome (HEK293) | max response (HaCat [1]) -4.32% | outcome (HaCat [1]) | max response (KB-3-1) 1.39% and 1.13% | max response (NIH3T3 [2]) 1.74% and -5.17% | outcome (HACAT [3]) | outcome (HEK293T) | Potency (MCC-13) | Potency (MKL-1) | Potency (MKL-2) | Potency (UISO) | Potency (WaGa) | Potency (C33A) | Potency (CAOV3) | Potency (CASKI) | Potency (Es-2)

CCC(=O)O[C@]1(C(=O)SCF)[C@H](C)C[C@H]2[C@@H]3C[C@H](F)C4=CC(=O)C=C[C@]4(C)[C@@]3(F)[C@@H](O)C[C@@]21C
inactive: outcome (CRL-7250) | max response (HEK293) 1.44% and 1.99% | max response (HaCat [1]) 0.77% | outcome (HaCat [1]) | max response (KB-3-1) 26.7% | outcome (KB-3-1) | max response (NIH3T3 [2]) 1.81% and -2.44% | outcome (HACAT [3]) | Potency (MCC-13) | Potency (MCC-26) | Potency (MKL-1) | Potency (MKL-2) | Potency (UISO) | Potency (WaGa) | Potency (C33A) | Potency (CASKI) | Potency (Es-2)

C#CCN[C@@H]1CCc2ccccc21
inactive: Potency (TAB165) | Potency (W2) | max response (CRL-7250) -10.3% and 4.11% | max response (HEK293) -23.7% | outcome (HEK293) | max response (HaCat [1]) 0.653% | max response (KB-3-1) -4.71% | max response (NIH3T3 [2]) 1.77% | outcome (NIH3T3 [2]) | outcome (HEK293T) | Potency (MCC-13) | Potency (MCC-26) | Potency (MKL-1) | Potency (MKL-2) | outcome (NIH3T3 [4]) | Potency (UISO) | Potency (WaGa) | Potency (C33A) | Potency (CAOV3) | Potency (CASKI) | Potency (Es-2)

CNCC[C@H](Oc1cccc2ccccc12)c1cccs1
active: Potency (TAB165) 12.6 µM | Potency (W2) 1.9 µM | Potency (HEK293) 21.1 µM | Potency (MKL-2) 16.8 µM and 18.7 µM | Potency (UISO) 16.6 µM
inactive: max response (CRL-7250) -21.6% | outcome (CRL-7250) | outcome (HaCat [1]) | max response (KB-3-1) -19.6% and -13.2% | outcome (HACAT [3]) | Potency (MCC-13) | Potency (WaGa)

CCc1cc(C(N)=S)ccn1
inactive: Potency (TAB165) | Potency (W2) | max response (CRL-7250) -4.32% and -3.13% | max response (HEK293) -11.8% | outcome (HEK293) | max response (HaCat [1]) -10.8% | outcome (HaCat [1]) | max response (KB-3-1) -6.3% and 8.73% | max response (NIH3T3 [2]) -2.49% | outcome (NIH3T3 [2]) | outcome (HACAT [3]) | outcome (HEK293T) | Potency (MCC-13) | Potency (MCC-26) | Potency (MKL-1) | Potency (MKL-2) | outcome (NIH3T3 [4]) | Potency (UISO) | Potency (WaGa) | Potency (CAOV3) | Potency (CASKI) | Potency (Es-2)

COCCCOc1cc(C[C@@H](C[C@H](N)[C@@H](O)C[C@H](C(=O)NCC(C)(C)C(N)=O)C(C)C)C(C)C)ccc1OC
inactive: max response (CRL-7250) -2.04% | outcome (HEK293) | max response (HaCat [1]) 0.78% | outcome (HaCat [1]) | max response (KB-3-1) -10.1% and 2.39% | max response (NIH3T3 [2]) -0.804% | outcome (NIH3T3 [2]) | outcome (HACAT [3]) | outcome (HEK293T) | Potency (MCC-13) | Potency (MKL-1) | Potency (MKL-2) | outcome (NIH3T3 [4]) | Potency (UISO) | Potency (WaGa) | Potency (C33A) | Potency (CAOV3) | Potency (CASKI) | Potency (Es-2)

CCCOc1ccc(C(=O)OCCN(CC)CC)cc1N
inactive: max response (CRL-7250) -2.34% and -3.98% | max response (HEK293) -0.795% | outcome (HEK293) | max response (HaCat [1]) -1.58% and 2.22% | max response (KB-3-1) -2.47% and 5.78% | outcome (NIH3T3 [2]) | outcome (HEK293T) | Potency (MCC-13) | Potency (MCC-26) | Potency (MKL-1) | Potency (MKL-2) | outcome (NIH3T3 [4]) | Potency (UISO) | Potency (WaGa) | Potency (C33A) | Potency (CAOV3) | Potency (CASKI) | Potency (Es-2)

CCOc1cc(N)c(Cl)cc1C(=O)NCC1CN(Cc2ccc(F)cc2)CCO1 (stereo not given)
inactive: outcome (CRL-7250) | outcome (HEK293) | max response (HaCat [1]) -10.3% | outcome (HaCat [1]) | max response (KB-3-1) 4.82% and -2.19% | max response (NIH3T3 [2]) 1.17% | outcome (NIH3T3 [2]) | outcome (HACAT [3]) | outcome (HEK293T) | Potency (MCC-13) | Potency (MKL-1) | Potency (MKL-2) | outcome (NIH3T3 [4]) | Potency (UISO) | Potency (WaGa) | Potency (C33A) | Potency (CAOV3) | Potency (CASKI) | Potency (Es-2)
active: Potency (TAB165) 6.31 µM | Potency (W2) 7.57 µM

C[C@@H](NCCCc1cccc(C(F)(F)F)c1)c1cccc2ccccc12
inactive and 29.9 µM (active): Potency (MCC-26)
active: Potency (TAB165) 3.98 µM | Potency (W2) 1.69 µM | Potency (HEK293) 15 µM | Potency (NIH3T3 [2]) 18.8 µM
inactive: outcome (CRL-7250) | max response (HEK293) -18.5% | max response (HaCat [1]) -15.9% | max response (KB-3-1) 5.7% | outcome (NIH3T3 [2]) | Potency (MCC-13) | Potency (MKL-1) | Potency (MKL-2) | outcome (NIH3T3 [4]) | Potency (UISO)
